Bioassay records: PubChem, National Center for Advancing Translational Sciences (NCATS)
A selection: hits, their analogues and other compounds. The true share with any hit is near 7.3%.
ELG1 genotox: induces genotoxicity in HEK293T cells with luciferase-tagged ELG1; Potency, µM (top dose mostly 46 µM), inactives show at the top dose activity change, positive = activation, most hits filed as activators; hit rate 1.3% among 330,000; HEK293T ELG1-luciferase reporter, luminescence, 16 h; note: % of control where 0% means no effect; nearly all actives have a fitted effect of over 60% in size
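HEK293T cells expressing luciferase-tagged ELG1 were treated with compound or DMSO for 16 hr at 37°C. Luciferase activity was then read after 30 min with ONE-Glo at room temperature; rising signal flags genetic stress.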
FLuc counter: inhibits or activates purified firefly luciferase, miR-21 counter-screen. P08659. purified FLuc, Km substrates, luminescence inhibition. Potency, µM (titrated, usually from 57.5 µM), inactives show top-dose activity change, negative = inhibition, most hits filed as inhibitors. hit rate 6.9% among 360,000. AID 588342;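 note: plate controls were vehicle for no effect and reference inhibitor for full effect; nearly all actives have a fitted effect of over 55% in size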
Target sequence (P08659 whole entry, looked up): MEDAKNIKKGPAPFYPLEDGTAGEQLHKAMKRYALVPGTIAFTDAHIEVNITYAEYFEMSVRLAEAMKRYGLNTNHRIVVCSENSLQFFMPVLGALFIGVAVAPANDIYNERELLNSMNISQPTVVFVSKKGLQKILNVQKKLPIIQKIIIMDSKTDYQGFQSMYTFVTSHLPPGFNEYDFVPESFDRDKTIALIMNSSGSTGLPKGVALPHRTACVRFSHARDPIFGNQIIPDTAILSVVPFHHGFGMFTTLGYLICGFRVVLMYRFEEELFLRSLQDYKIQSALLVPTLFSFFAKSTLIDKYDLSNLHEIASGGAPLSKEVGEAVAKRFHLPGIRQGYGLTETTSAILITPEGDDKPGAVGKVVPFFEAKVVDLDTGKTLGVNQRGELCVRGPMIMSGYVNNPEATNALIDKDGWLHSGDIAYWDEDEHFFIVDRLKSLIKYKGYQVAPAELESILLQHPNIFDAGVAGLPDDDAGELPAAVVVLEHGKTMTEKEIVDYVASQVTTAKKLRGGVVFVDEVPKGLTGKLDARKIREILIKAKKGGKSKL
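Purified P. pyralis luciferase (10nM final) with 10uM D-luciferin and 10uM ATP (Km levels) in 50mM Tris acetate pH 7.5, 10mM Mg acetate, 0.01% Tween-20, 0.05% BSA; qHTS 6-point titration, ~60 µM downward; luminescence read.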
p53 reactivation: re-activators of mutant p53 | H1299 p53-A138V BP100-luciferase reporter, luminescence, 24 h | Potency, µM (series often up to 92.2 µM), for the others: at the top dose activity change, positive = activation, hits mostly activators | hit rate 0.063% among 320,000 | AID 504706; note: % of control where 0% means no effect; nearly all actives have a fitted effect of over 45% in size
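p53-null H1299 cells stably carrying temperature-sensitive p53-A138V and a BP100-luciferase reporter were pinned with compounds (4-point, 1:5 series) and held 24 hrs at 37 deg C. Luminescence was read 10 min after detection reagent.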
NPC1 prom act: activators of NPC1 promoter; hit rate 2.4% among 320,000; Potency, µM (titrated, usually from 9.22 µM), inactives show at the highest dose activation, most hits filed as activators; Huh7 NPC1 promoter luciferase reporter, 24 h; note: % of control where 0% means no effect; nearly all actives have a fitted effect of over 60% in size
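Huh7 cells stably carrying NPC1 promoter–luciferase, plated in Opti-MEM with 10% FBS for 2 h, were exposed to compound in DMSO for 24 h at 37 °C; luciferase reagent was added for 10 min and luminescence read.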
SMN2 splice enh: SMN2 splice variant enhancement; HEK293 SMN2-luciferase splicing reporter, luminescence, 30-36 h; Potency, µM (doses to about 46.1 µM), without a hit: at the highest dose activity change, positive = activation, most hits filed as activators; hit rate 2.8% among 210,000; AID 1458; note: % of control where 0% means no effect; nearly all actives have a fitted effect of over 55% in size
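HEK293 cells carry an SMN2 […]–luciferase reporter in which exon 7 inclusion puts luciferase in frame. Cells were plated 10-12 h before compound addition, then incubated 30-36 h at 37C. ONE-Glo luminescence was read; sodium butyrate at 4.5 mM final served as control.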
Rab9 promoter act: activators of Rab9 promoter | Potency, µM (doses to about 9.22 µM), without a hit: top-dose activation, negative = inhibition, most hits filed as activators | Huh7 Rab9 promoter-luciferase reporter, luminescence, 24 h | hit rate 2.8% among 320,000; note: % of control where 0% means no effect; nearly all actives have a fitted effect of over 60% in size
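Huh7 reporter line, Rab9 promoter upstream of luciferase. Compound exposure 24 h at 37 °C in reduced-serum medium with 10% FBS. Read-out: luminescence.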
Active calls of the source: *; [ ] = dose if it differs, or a comment. Calls come from the whole dose curve; as a rule, active = well fitted curve in the direction sought with a large enough effect; inconclusive = small, poorly fitted or top-dose-only effect, or another doubt; inactive = no such curve, though single readings can be large; an effect the other way counts as inactive or inconclusive. Potency is the fitted concentration of half-maximal effect.

Screening CC(C)c1ccc(NC(=O)CN2C(=O)c3cccc4cccc2c34)cc1 returned FLuc counter 2%.
Cc1cc(C(=O)Nc2cccc(/C=C/C(=O)O)c2)c(C)o1 was read as ELG1 genotox 1%, FLuc counter 13µM*, p53 reactivation 10%, NPC1 prom act 2%, SMN2 splice enh 8% and Rab9 promoter act 5%.
COc1ccc(NC(=O)CSC2CCCCC2)cc1 was read as ELG1 genotox inconclusive, FLuc counter 12µM*, p53 reactivation inconclusive, NPC1 prom act 3.2µM*, SMN2 splice enh 16% and Rab9 promoter act 3.5µM*.
Screening CCOc1ccc(NC(=O)Cn2cc(C(=O)c3ccc(CC)cc3)c(=O)c3ccc(C)nc32)cc1 returned FLuc counter 0%.
For COc1cc(NC(=O)Cc2ccccc2)c(C(=O)O)cc1OC the results were ELG1 genotox 4%, FLuc counter -15%, p53 reactivation 2%, NPC1 prom act -2% and Rab9 promoter act -4%.
For Cc1ccc(C(=O)/C=C2\NCCNC2=O)cc1 the results were ELG1 genotox inconclusive, FLuc counter 5.4µM*, p53 reactivation inconclusive, NPC1 prom act 1.4µM*, SMN2 splice enh 2.8µM* and Rab9 promoter act 0.89µM*.
`O=C(/C=C/C=C/c1ccc2c(c1)OCO2)N1CCCCC1` gave ELG1 genotox 12µM*, FLuc counter 8.5µM*, p53 reactivation 2%, NPC1 prom act 2.5µM*, SMN2 splice enh 14µM* and Rab9 promoter act 2.5µM*.
For Cc1cccc(S(=O)(=O)Nc2ccc(-c3nc4ccc(C)cc4s3)cc2)c1 the results were ELG1 genotox inconclusive, FLuc counter 3µM*, p53 reactivation inconclusive, NPC1 prom act 2.8µM*, SMN2 splice enh 11µM* and Rab9 promoter act 2.8µM*.
CCOc1ccc(NC(=O)NC2CCCCCCC2)cc1 was read as ELG1 genotox 10µM*, FLuc counter 5.4µM*, p53 reactivation 26%, NPC1 prom act 1.8µM* and Rab9 promoter act 3.5µM*.
O=C(/C=C/c1ccc2c(c1)OCO2)N1CCN(c2n[nH]c(=O)[nH]c2=O)CC1 was read as ELG1 genotox 2%, FLuc counter 21µM*, p53 reactivation -3%, NPC1 prom act -4% and Rab9 promoter act -2%.
`COc1cc(/C=N/N(C)C)ccc1OC(=O)c1cccs1` gave ELG1 genotox 8%, FLuc counter 27µM*, p53 reactivation 29%, NPC1 prom act -6%, SMN2 splice enh 2% and Rab9 promoter act 10%.
COc1ccc(C)cc1NC(=O)N1CCN(S(=O)(=O)c2ccc3c(ccn3C)c2)CC1 was read as FLuc counter -1%.
Cc1ccc(Cc2c(C)nc3nc(SCC(=O)NCCC(C)C)nn3c2C)cc1 was read as FLuc counter 0% and SMN2 splice enh 3%.
`CCN(CC)c1ccc(NC(=O)c2ccco2)c(C)c1` gave ELG1 genotox inconclusive, FLuc counter -19%, p53 reactivation 8%, NPC1 prom act 10%, SMN2 splice enh -5% and Rab9 promoter act 1%.
Screening CCCCc1ccc(NC(=O)CN2NS(=O)(=O)c3ccccc3C2=O)cc1 returned ELG1 genotox -4%, FLuc counter 3%, p53 reactivation 7%, NPC1 prom act -1%, SMN2 splice enh 0% and Rab9 promoter act -5%.
For CCC1=C(OC(=O)N(CC)CC)N2C(=O)OC(=NCCOC)[C@]2(C)[C@H]2C1=CC[C@H]1C(=O)NC(=O)[C@H]12 the results were SMN2 splice enh -11%.
CC1=C(C(=O)Nc2ccccc2C)C(c2ccccn2)n2nc(SCc3ccccc3F)nc2N1 (configuration not stated) was read as FLuc counter -2% and SMN2 splice enh -1%.
For CC(=O)c1cccc(NC(=O)c2ccc(C)c(S(=O)(=O)N3CCOCC3)c2)c1 the results were ELG1 genotox -3%, FLuc counter -2%, p53 reactivation -3%, NPC1 prom act -2% and Rab9 promoter act -2%.
COc1cccc(NC(=O)Nc2ccc(C)c(Cl)c2)c1 was read as ELG1 genotox inconclusive, FLuc counter 2.7µM*, p53 reactivation 25%, NPC1 prom act inconclusive, SMN2 splice enh 13µM* and Rab9 promoter act 2.8µM*.
